Reference: PubChem BioAssay (Tox21)
Records with an inconclusive call do not appear. The source made the active and inactive calls. Unless noted, the call rests on the fitted dose curve; in most records, active means well fitted curve in the direction sought with a large enough effect in the repeat runs; inconclusive means weak or mixed curves; inactive means no such curve, though single readings can be large; an effect the other way counts as inactive or inconclusive.

Legend:
[1] = A CellTox Green Cytotoxicity Assay to monitor cytotoxicity in HepG2 cells - 0 hour (AID 1224882); further: nearly all actives have a fitted effect of over 35% in size
Procedure, shortened: (§1)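 First, HepG2 cells (600/well) mixed with reagent were plated; second, after 5 h at 37 C they received compounds via pintool; third, fluorescence was measured at 0 h through 40 h at 8 h intervals.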

[2] = A CellTox Green Cytotoxicity Assay to monitor cytotoxicity in HepG2 cells - 32 hour (AID 1224883); further: nearly all actives have a fitted effect of over 50% in size
Procedure, shortened: as §1

[3] = A CellTox Green Cytotoxicity Assay to monitor cytotoxicity in HEK293 cells - 8 hour (AID 1224884); further: nearly all actives have a fitted effect of over 35% in size
Procedure, shortened: (§2)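 Dead-cell fluorescence measured kinetically: asymmetric cyanine dye, HEK293, 600 cells/well, 5 h settle, 23 nL cpd/DMSO, 37 C, reads 0–40 h every 8 h.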

[4] = qHTS RealTime-Glo MT Cell Viability Assay in HepG2 cells - 16 hour (AID 1224885); further: nearly all actives have a fitted effect of over 50% in size
Procedure, shortened: (§3)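 qHTS, HepG2, 600 cells/well, RealTime-Glo (NanoLuc + prosubstrate) added with cells; 5 h preincubation; DMSO compound addition; 37 C; luminescence at 0/8/16/24/32/40 h.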

[5] = qHTS RealTime-Glo MT Cell Viability Assay in HEK293 cells - 24 hour (AID 1224886); further: top concentration of the series differs between compounds; nearly all actives have a fitted effect of over 50% in size
Procedure, shortened: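 Assay medium contained NanoLuc luciferase plus cell-permeant prosubstrate, added with HEK293 cells at 600 cells/well. After 5 h at 37 C/5% CO2 compounds were added; plates stayed at 37 C for 40 h with serial luminescence reads.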

[6] = qHTS RealTime-Glo MT Cell Viability Assay in HEK293 cells - 8 hour (AID 1224887); further: top concentration of the series differs between compounds; nearly all actives have a fitted effect of over 50% in size
Procedure, shortened: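 600 HEK293 cells per well, dispensed already mixed with RealTime-Glo MT reagents. Compound dosing came 5 h later. The same wells were read for luminescence at 0, 8, 16, 24, 32 and 40 h of exposure at 37 C.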

[7] = A CellTox Green Cytotoxicity Assay to monitor cytotoxicity in HEK293 cells - 16 hour (AID 1224888); further: nearly all actives have a fitted effect of over 35% in size
Procedure, shortened: as §2

[8] = qHTS RealTime-Glo MT Cell Viability Assay in HepG2 cells - 0 hour (AID 1224889); further: nearly all actives have a fitted effect of over 50% in size
Procedure, shortened: as §3

[9] = A CellTox Green Cytotoxicity Assay to monitor cytotoxicity in HepG2 cells - 8 hour (AID 1224890); further: nearly all actives have a fitted effect of over 45% in size
Procedure, shortened: as §1

[10] = qHTS assay to identify small molecule antagonists of the estrogen receptor alpha (ER-alpha) signaling pathway using the BG1 cell line in the presence of 0.1 nM 17-beta-estradiol - cell viability counter screen (AID 1259241); further: nearly all actives have a fitted effect of over 40% in size
Procedure, shortened: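 Estradiol-stimulated (0.1 nM) VM7Luc4E2 cells exposed to compounds 22 hr; viability measured by fluorescence of cleaved CellTiter-Fluor substrate after 30 min.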

[11] = qHTS assay to identify small molecule antagonists of the androgen receptor (AR) signaling pathway using the MDA cell line in the presence of 0.5 nM R1881 - cell viability counter screen (AID 1259242); further: nearly all actives have a fitted effect of over 45% in size
Procedure, shortened: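 qHTS format. MDA-kb2 (MMTV-luc, AR/GR responsive) + cpd + 0.5 nM R1881 final, 16 hr 37C/0% CO2 → CellTiter-Fluor 30 min → fluorescence intensity.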

[12] = target: Androgen receptor (Homo sapiens) (UniProt P10275); assay: qHTS assay to identify small molecule antagonists of the androgen receptor (AR) signaling pathway using the MDA cell line in the presence of 0.5 nM R1881 (AID 1259243); further: nearly all actives have a fitted effect of over 50% in size
Procedure, shortened: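 Antagonist mode quantitative HTS in MDA-kb2 MMTV-luciferase cells, agonist R1881 at 0.5 nM final, 16 hr exposure at 37C and 0% CO2, luminescent detection.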

[13] = target: Estrogen receptor (Homo sapiens) (UniProt P03372); assay: qHTS assay to identify small molecule antagonists of the estrogen receptor alpha (ER-alpha) signaling pathway using the BG1 cell line in the presence of 0.1 nM 17-beta-estradiol (AID 1259244); further: nearly all actives have a fitted effect of over 50% in size
Procedure, shortened: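 Reporter is a stably transfected luciferase under four estrogen responsive elements in VM7Luc4E2 cells expressing native full-length ER-alpha; inhibition of 0.1 nM (final) 17beta-estradiol-driven signal over 22 h is read by luminescence.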

[14] = qHTS assay to identify small molecule HDAC inhibitors (AID 1259364);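 further: wild-type HCT-116 cells with endogenous class I/II HDAC activity; top concentration of the series differs between compounds; nearly all actives have a fitted effect of over 45% in size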
Procedure, shortened: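 Quantitative high-throughput format: overnight-seeded HCT-116 cells got compounds for 2 hr at 37C; HDAC-Glo I/II reagent added, 30 min RT, luminescence measured.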

[15] = qHTS assay to identify small molecule HDAC inhibitors - cell viability counter screen (AID 1259365)
Procedure, shortened: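 After overnight seeding at 1,500 cells per well, wild-type HCT-116 cultures took up compounds in DMSO for 2hr at 37 C. Viable cell content came from luminescence with CellTiter-Glo.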

[16] = qHTS assay to identify small molecule agonists of the sonic hedgehog signaling (Shh) pathway - cell viability counter screen (AID 1259366); further: nearly all actives have a fitted effect of over 50% in size
Procedure, shortened: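 Same-well cytotoxicity read. Gli1-Luc reporter 3T3 cells; compounds 24hr, 37C/5% CO2; CellTiter-Fluor fluorescence.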

[17] = qHTS assay to identify small molecule antagonists of the sonic hedgehog signaling (Shh) pathway - cell viability counter screen (AID 1259367); further: nearly all actives have a fitted effect of over 55% in size
Procedure, shortened: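 Viability was read by CellTiter-Fluor fluorescence in the same wells, reagent added 23 hr into compound treatment and incubated 1 hr at 37C. The 3T3 Gli1-Luc reporter cells (2,000/well) received conditioned medium after compound and ran 24 hr.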

[18] = qHTS assay to identify small molecule agonists of the sonic hedgehog signaling (Shh) pathway (AID 1259368; calls by dose curve;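 further: NIH/3T3-derived 3T3Gli1-Luc cells carrying a stable Gli1-driven firefly luciferase reporter; series mostly up to about 92 µM; nearly all actives have a fitted effect of over 15% in size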)
Procedure, shortened: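 Quantitative high-throughput format using a Gli1-driven firefly luciferase reporter line derived from NIH/3T3 cells. After a 24 hr compound treatment at 37 C and 5% CO2, luminescence reported Gli1 response element activity.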

[19] = qHTS assay to identify small molecule antagonists of the sonic hedgehog signaling (Shh) pathway (AID 1259369; calls by dose curve; further: nearly all actives have a fitted effect of over 45% in size)
Procedure, shortened: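 Stable Gli1-Luc reporter NIH/3T3 clone; quantitative HTS in stimulated mode with conditioned medium. Luminescence measured after 24hr compound treatment at 37 C.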

[20] = qHTS assay to identify small molecule phospholipidosis (PLD) inducers (AID 1259344; active means well fitted curve in the direction sought with a large enough effect; an effect the other way counts as inactive or inconclusive)
Procedure, shortened: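 Phospholipid accumulation was scored by imaging: fixed, Hoechst-counterstained HepG2 cells stained with LipidTOX Red after 24 h compound exposure at 37 C. Read-outs were pit count and pit intensity per well or per cell, with amiodarone and DMSO controls.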
On the % scale 0 is the no-effect control and ±100 the full control effect.

Estrogen receptor (Homo sapiens), sequence (P03372 whole entry, looked up): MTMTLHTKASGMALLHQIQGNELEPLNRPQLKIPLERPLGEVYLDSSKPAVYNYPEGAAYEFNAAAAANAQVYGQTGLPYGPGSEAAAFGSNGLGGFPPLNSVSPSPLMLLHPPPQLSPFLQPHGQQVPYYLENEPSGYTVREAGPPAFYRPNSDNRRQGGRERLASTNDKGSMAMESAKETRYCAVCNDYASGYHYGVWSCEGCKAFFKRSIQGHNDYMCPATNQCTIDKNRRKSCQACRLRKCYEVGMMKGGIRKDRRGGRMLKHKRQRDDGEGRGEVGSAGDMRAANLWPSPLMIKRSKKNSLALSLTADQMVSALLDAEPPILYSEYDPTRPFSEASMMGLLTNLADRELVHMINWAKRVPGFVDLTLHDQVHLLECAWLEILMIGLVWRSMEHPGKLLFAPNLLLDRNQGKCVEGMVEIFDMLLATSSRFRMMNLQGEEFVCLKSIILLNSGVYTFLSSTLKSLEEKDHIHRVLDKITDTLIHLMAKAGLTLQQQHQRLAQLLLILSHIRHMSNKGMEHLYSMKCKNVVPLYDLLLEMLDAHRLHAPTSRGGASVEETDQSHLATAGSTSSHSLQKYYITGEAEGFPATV
Androgen receptor (Homo sapiens), sequence (P10275 whole entry, looked up): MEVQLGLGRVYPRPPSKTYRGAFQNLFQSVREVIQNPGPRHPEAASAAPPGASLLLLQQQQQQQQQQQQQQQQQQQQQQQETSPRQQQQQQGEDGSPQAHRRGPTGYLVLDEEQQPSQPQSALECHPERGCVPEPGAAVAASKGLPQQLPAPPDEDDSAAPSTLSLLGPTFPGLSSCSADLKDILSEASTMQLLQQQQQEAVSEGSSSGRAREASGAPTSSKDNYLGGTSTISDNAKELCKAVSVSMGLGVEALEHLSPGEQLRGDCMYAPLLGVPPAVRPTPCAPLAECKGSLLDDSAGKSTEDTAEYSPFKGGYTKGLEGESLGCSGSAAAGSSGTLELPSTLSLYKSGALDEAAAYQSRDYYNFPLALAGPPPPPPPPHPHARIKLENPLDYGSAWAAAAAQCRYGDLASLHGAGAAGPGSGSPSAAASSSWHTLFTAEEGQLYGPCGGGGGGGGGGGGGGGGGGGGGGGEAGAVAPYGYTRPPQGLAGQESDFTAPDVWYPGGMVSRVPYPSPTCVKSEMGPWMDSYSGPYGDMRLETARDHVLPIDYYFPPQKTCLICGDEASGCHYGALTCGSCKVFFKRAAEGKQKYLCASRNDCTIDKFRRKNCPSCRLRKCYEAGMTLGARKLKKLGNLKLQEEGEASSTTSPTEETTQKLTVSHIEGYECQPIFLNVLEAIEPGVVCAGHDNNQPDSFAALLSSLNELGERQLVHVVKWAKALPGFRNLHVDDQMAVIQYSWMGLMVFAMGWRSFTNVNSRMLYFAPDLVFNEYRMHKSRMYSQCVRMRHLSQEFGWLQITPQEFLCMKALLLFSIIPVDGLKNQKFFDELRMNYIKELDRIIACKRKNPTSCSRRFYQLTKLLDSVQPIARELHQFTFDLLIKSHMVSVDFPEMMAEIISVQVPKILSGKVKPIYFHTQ

O=CC1CC=CCC1 (stereo unspecified)
inactive: Potency [1] | Potency [2] | Potency [3] | Potency [4] | Potency [5] | Potency [6] | Potency [7] | Potency [8] | Potency [9] | Potency [10] | Potency [11] | Potency [12] | Potency [13] | Potency [14] | Potency [15] | Potency [16] | Potency [17] | outcome [18] | Potency [19]

C=CCOc1ccccc1OCC(O)CNC(C)C (stereo unspecified)
inactive: Potency [1] | Potency [2] | Potency [3] | Potency [4] | Potency [5] | Potency [6] | Potency [7] | Potency [8] | Potency [9] | Potency [10] | Potency [11] | Potency [13] | Potency [14] | Potency [15] | Potency [16] | Potency [17] | outcome [18] | Potency [19]

COc1ccc(C(=O)N2CCN(CC(=O)N3CCOCC3)CC2)cc1
inactive: Potency [1] | Potency [2] | Potency [3] | Potency [4] | Potency [5] | Potency [6] | Potency [7] | Potency [8] | Potency [9] | Potency [10] | Potency [11] | Potency [13] | Potency [14] | Potency [15] | Potency [16] | Potency [17] | outcome [18]

Cc1c(N)cccc1[N+](=O)[O-]
inactive: Potency [1] | Potency [2] | Potency [3] | Potency [4] | Potency [5] | Potency [6] | Potency [7] | Potency [8] | Potency [9] | Potency [10] | Potency [11] | Potency [13] | Potency [14] | Potency [15] | Potency [16] | Potency [17] | outcome [18] | Potency [19]

NCc1ccccc1Sc1ccccc1CO
inactive: Potency [1] | Potency [2] | Potency [3] | Potency [4] | Potency [5] | Potency [6] | Potency [7] | Potency [8] | Potency [9] | Potency [10] | Potency [11] | Potency [12] | Potency [13] | Potency [20] | Potency [14] | Potency [15] | Potency [16] | outcome [18] | Potency [19]

Cc1[nH]c(C)c(Cl)c(=O)c1Cl
inactive: cytotoxicity [1] -3.1% [at 15.8 µM] | cytotoxicity increase [2] -7.2% [at 15.8 µM] | cytotoxicity increase [3] -1.54% [at 15.8 µM] | activity change, negative = cytotoxic [4] 0.907% [at 15.8 µM] | activity change, negative = cytotoxicity [5] -19.4% [at 15.8 µM] | activity change, negative = cytotoxicity [6] -23.4% [at 15.8 µM] | activity change [7] -2.28% [at 15.8 µM, active compounds read high] | activity change, negative = cytotoxicity [8] -1.76% [at 15.8 µM] | cytotoxicity increase [9] -4.87% [at 15.8 µM] | activity change, negative = cytotoxicity [10] -5.47% [at 19 µM] | viability change, negative = cytotoxic [11] 1.2% [at 19 µM] | Potency [13] | activity change, negative = inhibition [14] 7.15% [at 19 µM] | activity change, negative = cytotoxicity [15] 8.49% [at 19 µM] | viability change, negative = cytotoxic [16] 6.9% [at 19 µM] | viability change, negative = cytotoxic [17] 1.87% [at 19 µM] | activity change [18] -0.115% [at 18.9 µM] | activity change, negative = inhibition [19] 33.7% [at 19 µM]

C=CC1CC2C=CC1C2 (stereo unspecified)
inactive: Potency [1] | Potency [2] | Potency [3] | Potency [4] | Potency [5] | Potency [6] | Potency [7] | Potency [8] | Potency [9] | Potency [10] | Potency [11] | Potency [13] | Potency [14] | Potency [15] | Potency [16] | Potency [17] | outcome [18]
